In PubChem BioAssay (NCI):
Compounds without any hit were thinned out: in the full panel of roughly 83,000, 20% have a hit.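 48-hour exposure, single concentration, 96-well plates; percent growth endpoint where 0 means no net growth. Active: below 10.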 Activity calls are given as the source filed them.

Key:
Test in all cases: NCI-60 one-dose screen, 48 h (100 = growth as untreated, 0 = no growth, -100 = all killed)
Details in all cases: 10 µM unless noted
NCI-H23 lung = system: NCI-H23 lung
NCI-H226 lung = system: NCI-H226 lung
NCI-H322M lung = system: NCI-H322M lung
HOP-62 NSCLC = system: HOP-62 NSCLC
NCI-H522 lung = system: NCI-H522 lung
A549/ATCC NSCLC = system: A549/ATCC NSCLC
786-0 renal = system: 786-0 renal
COLO 205 colon = system: COLO 205 colon
HOP-92 NSCLC = system: HOP-92 NSCLC
NCI-H460 lung = system: NCI-H460 lung

Measured: growth

CN(C)c1nc(NCCNS(=O)(=O)c2ccc(C(=O)/C=C/c3ccc(F)cc3)cc2)nc(Nc2ccc(F)cc2)n1
active: NCI-H23 lung -84% | NCI-H226 lung -74.4% | NCI-H322M lung -22.6% | HOP-62 NSCLC -71.2% | NCI-H522 lung -96.1% | A549/ATCC NSCLC -56.4% | 786-0 renal -85.6% | COLO 205 colon -85.7%

CCN(CC)C(=O)N/C(N)=N/c1nc2ccccc2s1
inactive: NCI-H23 lung 34.5% | NCI-H226 lung 39.4% | NCI-H322M lung 81.4% | HOP-62 NSCLC 68.9% | HOP-92 NSCLC 72.2% | NCI-H522 lung 51.2% | A549/ATCC NSCLC 62.9% | 786-0 renal 63.2% | COLO 205 colon 86.4%

O=C(NN1C(=O)/C(=C/C=C/c2ccc([N+](=O)[O-])o2)SC1=S)c1ccccc1O
active: NCI-H23 lung -86.1% | NCI-H226 lung -71.2% | NCI-H322M lung -63% | HOP-62 NSCLC -53.5% | NCI-H522 lung -90.7% | A549/ATCC NSCLC -58.2% | 786-0 renal -89.5% | COLO 205 colon -82.1%

Cc1cc2nc3c([nH]c2cc1C)c1ccc(=O)cc1n3CCN(C)C
inactive: NCI-H23 lung 38.8% | NCI-H226 lung 59% | NCI-H322M lung 39.9% | HOP-62 NSCLC 43.2% | NCI-H522 lung 19.8% | A549/ATCC NSCLC 28.4% | 786-0 renal 49.1% | COLO 205 colon 10.8%

Cc1ccc(NC(=O)[C@]23CCC(C)(C)CC2C2=CCC4[C@@]5(C)C[C@@H](O)[C@H](O)[C@@](C)(CO)C5CC[C@@]4(C)[C@]2(C)CC3)cc1 (stereo partly drawn)
inactive: NCI-H23 lung 29.5% | NCI-H322M lung 69.3% | HOP-62 NSCLC 47.2% | NCI-H522 lung 12.3% | A549/ATCC NSCLC 20.5% | 786-0 renal 17.1%
active: NCI-H226 lung 9.45% | HOP-92 NSCLC -19.6% | COLO 205 colon -65.9%

O=C(Cn1c2c(sc1=O)[C@H]1[C@@H](O)[C@@H](O)[C@H](O)[C@@H]1CS2)N1CCOCC1
inactive: NCI-H23 lung 105% | NCI-H226 lung 101% | NCI-H322M lung 107% | HOP-62 NSCLC 92.7% | NCI-H522 lung 91.7% | A549/ATCC NSCLC 106% | 786-0 renal 98.7% | COLO 205 colon 116%

NS(=O)(=O)c1ccc(-n2cc(-c3cccc(NC(=O)c4ccc(Cl)c(C(F)(F)F)c4)c3)nn2)cc1
inactive: NCI-H226 lung 10% | NCI-H322M lung 33.4% | NCI-H522 lung 45.8% | 786-0 renal 22.5%
active: NCI-H23 lung -4.59% | HOP-62 NSCLC 3.02% | HOP-92 NSCLC -5.36% | A549/ATCC NSCLC 4.33% | COLO 205 colon 2.2%

CC12CC[C@@H]3[C@]4(C)COC(c5cn[nH]c5-c5ccc(Br)cc5)O[C@@H]4CC[C@@]3(C)[C@@H]1CC(C1=CCOC1=O)O2 (stereo partly drawn)
inactive: NCI-H23 lung 57.3% | NCI-H226 lung 59.7% | NCI-H322M lung 66.1% | HOP-62 NSCLC 79.5% | NCI-H522 lung 37.4% | A549/ATCC NSCLC 35.5% | 786-0 renal 62.3% | COLO 205 colon 39%

C/C(=N\Nc1ccc(S(N)(=O)=O)cc1)c1ccc(N=Nc2c(Nc3ccccc3)[nH][nH]c2=O)cc1
active: NCI-H23 lung 0.196% | NCI-H322M lung 9.22% | HOP-62 NSCLC -17.8% | HOP-92 NSCLC -7.76% | NCI-H522 lung -28.8% | 786-0 renal -45.3% | COLO 205 colon -10.5%
inactive: NCI-H226 lung 42.5% | A549/ATCC NSCLC 75%

C=C1CCC2C3(C)COC(c4ccccc4)OC3CCC2(C)C1CC(Sc1ccccc1)C1=CCOC1=O (stereo not drawn)
inactive: NCI-H23 lung 44.2% | NCI-H226 lung 10.6% | NCI-H322M lung 80.5% | HOP-62 NSCLC 88.6% | A549/ATCC NSCLC 35.3% | 786-0 renal 52.3% | COLO 205 colon 71.3%
active: NCI-H522 lung 3.01%

C=CC[N+](C)(C)CCn1c2ccccc2c2nc3cc(C)c(C)cc3nc21
inactive: NCI-H23 lung 70.5% | NCI-H226 lung 92.5% | NCI-H322M lung 102% | HOP-62 NSCLC 96.3% | HOP-92 NSCLC 111% | NCI-H522 lung 51.5% | A549/ATCC NSCLC 106% | 786-0 renal 89% | COLO 205 colon 88.6%

CN(C)CCn1c2ccccc2c2nc3ccc([N+](=O)[O-])cc3nc21
inactive: NCI-H322M lung 11.3% | HOP-92 NSCLC 28.9%
active: NCI-H23 lung -9.77% | NCI-H226 lung -21.2% | HOP-62 NSCLC -19.3% | NCI-H522 lung -25.2% | A549/ATCC NSCLC -50% | 786-0 renal 1.77% | COLO 205 colon 3.88%

CN(C)c1nc(NCCNS(=O)(=O)c2ccc(C(=O)/C=C/c3ccc(C(F)(F)F)cc3)cc2)nc(Nc2ccc(F)cc2)n1
inactive: NCI-H322M lung 27.7% | HOP-62 NSCLC 68.7% | A549/ATCC NSCLC 10.1%
active: NCI-H23 lung -5.94% | NCI-H226 lung -48.9% | NCI-H460 lung -19.6% | 786-0 renal -75.7% | COLO 205 colon -47.5%

COc1cc(OC)c2c3nc4cc(C)c(C)cc4nc3n(CCN(C)C)c2c1
inactive: NCI-H23 lung 67.4% | NCI-H226 lung 72.4% | NCI-H322M lung 73.3% | HOP-62 NSCLC 70.9% | NCI-H522 lung 56.2% | 786-0 renal 50.7% | COLO 205 colon 48.4%
active: A549/ATCC NSCLC 8.98%

COc1ccc(-c2c(Nn3cnnn3)no[n+]2[O-])cc1
inactive: NCI-H23 lung 58.9% | NCI-H226 lung 83.2% | NCI-H322M lung 63.5% | HOP-62 NSCLC 75.2% | NCI-H460 lung 39.5% | A549/ATCC NSCLC 67.1% | 786-0 renal 53.6% | COLO 205 colon 55.1%

COc1ccc(C(=O)/C=C/c2cccc(Cl)c2)cc1S(N)(=O)=O
active: NCI-H23 lung -10.4% | HOP-62 NSCLC -37.4% | NCI-H522 lung -50.1% | A549/ATCC NSCLC -81.7% | 786-0 renal -57.3% | COLO 205 colon -65.1%
inactive: NCI-H226 lung 38.3% | NCI-H322M lung 10.7% | HOP-92 NSCLC 85.8%

CC(=O)Nc1cccc(Nc2nc(N[C@H]3CCCc4ccccc43)c3ccccc3n2)c1
inactive: NCI-H23 lung 104% | NCI-H226 lung 111% | NCI-H322M lung 103% | HOP-62 NSCLC 102% | HOP-92 NSCLC 110% | NCI-H522 lung 97.5% | A549/ATCC NSCLC 104% | 786-0 renal 106% | COLO 205 colon 109%

CC12CC[C@@H]3[C@]4(C)COC(c5cn[nH]c5-c5cccc(Cl)c5)O[C@@H]4CC[C@@]3(C)[C@@H]1CC(C1=CCOC1=O)O2 (stereo partly drawn)
inactive: NCI-H23 lung 43.5% | NCI-H226 lung 42.9% | NCI-H322M lung 52.1% | HOP-62 NSCLC 74.6% | NCI-H460 lung 33.7% | A549/ATCC NSCLC 26.7% | 786-0 renal 47.5% | COLO 205 colon 18.3%

COc1ccc(C2CC(c3ccc(S(=O)(=O)NCCNc4nc(Nc5ccc(F)cc5)nc(N(C)C)n4)cc3)=Nc3c(N)nc(N)nc3N2)cc1 (stereo not drawn)
inactive: NCI-H23 lung 90.4% | NCI-H226 lung 84.4% | NCI-H322M lung 96.6% | HOP-62 NSCLC 90.3% | NCI-H460 lung 73.6% | A549/ATCC NSCLC 91.3% | 786-0 renal 50.2% | COLO 205 colon 82.8%

Cn1cc(-c2cc(N)n3nc(-c4c[nH]c5ccccc45)cc3n2)c2cccnc21
inactive: NCI-H23 lung 47.6% | NCI-H226 lung 71.2% | NCI-H322M lung 44.7% | HOP-62 NSCLC 62.6% | A549/ATCC NSCLC 51.7% | COLO 205 colon 40.2%
active: NCI-H460 lung 2.29% | 786-0 renal -81.3%

CC(=O)Nc1ccc(-n2cnc3ccc(-c4ccc(O)cc4)cc32)cc1
inactive: NCI-H23 lung 41.3% | NCI-H226 lung 52.5% | NCI-H322M lung 44% | HOP-62 NSCLC 53% | HOP-92 NSCLC 66% | NCI-H522 lung 54% | A549/ATCC NSCLC 44% | 786-0 renal 48.5% | COLO 205 colon 123%

CC(C)c1ccc2c(N)c(C(=O)Nc3cccc(C(F)(F)F)c3)sc2n1
inactive: NCI-H23 lung 90.5% | NCI-H226 lung 69.3% | NCI-H322M lung 81.2% | HOP-62 NSCLC 62.6% | HOP-92 NSCLC 82.7% | NCI-H522 lung 48.8% | A549/ATCC NSCLC 78.8% | 786-0 renal 67.9% | COLO 205 colon 48.2%

N#Cc1c(-c2cccc(O)c2O)cc(-c2ccc3ccccc3c2)[nH]c1=O
inactive: NCI-H23 lung 52.1% | NCI-H226 lung 68.3% | NCI-H322M lung 72.7% | HOP-62 NSCLC 49.2% | HOP-92 NSCLC 28% | NCI-H522 lung 51.3% | A549/ATCC NSCLC 84.9% | 786-0 renal 64.1% | COLO 205 colon 84%

O=C(O)c1ccc(-c2ccc(/C=N/NC(=O)c3[nH]c4ccc(Br)cc4c3-c3ccccc3)s2)cc1
active: NCI-H23 lung 8.04% | HOP-92 NSCLC -4.63% | NCI-H522 lung -1.38%
inactive: NCI-H226 lung 22.8% | NCI-H322M lung 20.4% | HOP-62 NSCLC 28.5% | A549/ATCC NSCLC 23.1% | 786-0 renal 16.5% | COLO 205 colon 23.6%

Cc1ccc(C(=O)CSc2nc3ccc(C)cc3c(=O)n2-c2ccc(F)cc2)cc1
active: HOP-62 NSCLC 7.49% | HOP-92 NSCLC -0.0399% | 786-0 renal -3.55%
inactive: NCI-H23 lung 56.8% | NCI-H226 lung 15% | NCI-H322M lung 60% | NCI-H522 lung 63.8% | A549/ATCC NSCLC 57.6% | COLO 205 colon 84%

O=C(NNc1nc2cc(F)ccc2n2c(CN3CC4CNCC4C3)ccc12)c1ccncn1 (stereo not drawn)
inactive: NCI-H23 lung 30.7% | NCI-H322M lung 30.8% | HOP-62 NSCLC 38.3% | HOP-92 NSCLC 34.5% | NCI-H522 lung 32.1% | A549/ATCC NSCLC 17.8% | COLO 205 colon 10%
active: NCI-H226 lung 7.23% | 786-0 renal -2.41%

O=C(COc1ccc2c(c1)CCCC(=O)N2)NCc1ccccc1
inactive: NCI-H23 lung 94.5% | NCI-H226 lung 93.9% | NCI-H322M lung 112% | HOP-62 NSCLC 92.5% | NCI-H522 lung 89.1% | A549/ATCC NSCLC 103% | 786-0 renal 101% | COLO 205 colon 106%

CCOC(=O)C1=C(N)N(c2ccccc2)C2=C(C(=O)CC(C)(C)C2)C1c1ccc(N2CCOCC2)cc1 (stereo not drawn)
inactive: NCI-H226 lung 89.8% | NCI-H322M lung 99.1% | HOP-62 NSCLC 102% | NCI-H460 lung 106% | HOP-92 NSCLC 87.7% | NCI-H522 lung 89.4% | A549/ATCC NSCLC 103% | 786-0 renal 87.7% | COLO 205 colon 108%

C#CCOc1ccc(/C=N/Nc2nc(-c3cc4cc(Br)ccc4oc3=O)cs2)cc1OC
inactive: NCI-H226 lung 29.8% | NCI-H322M lung 77.8% | HOP-62 NSCLC 51.7% | NCI-H460 lung 43.4% | HOP-92 NSCLC 45.5% | NCI-H522 lung 34.3% | A549/ATCC NSCLC 49.5% | 786-0 renal 50.8% | COLO 205 colon 88.1%
